Test results taken from ChEMBL document CHEMBL3433997, “St. Jude Leishmania screening dataset” (2016).

Target: Solute carrier family 2, facilitated glucose transporter member 1 (Homo sapiens) (UniProt P11166)
Assay: ST_JUDE_LEISH: Cytotoxicity at 2uM final concentration against transgenic Leishmania Mexicana promastigotes LmGLUT1 that are glucose transport deficient and complemented with the human glucose transporter GLUT1. Activity is measured by DNA content using SYBR green in vitro
Type: functional

Solute carrier family 2, facilitated glucose transporter member 1 (Homo sapiens), sequence (P11166 whole entry): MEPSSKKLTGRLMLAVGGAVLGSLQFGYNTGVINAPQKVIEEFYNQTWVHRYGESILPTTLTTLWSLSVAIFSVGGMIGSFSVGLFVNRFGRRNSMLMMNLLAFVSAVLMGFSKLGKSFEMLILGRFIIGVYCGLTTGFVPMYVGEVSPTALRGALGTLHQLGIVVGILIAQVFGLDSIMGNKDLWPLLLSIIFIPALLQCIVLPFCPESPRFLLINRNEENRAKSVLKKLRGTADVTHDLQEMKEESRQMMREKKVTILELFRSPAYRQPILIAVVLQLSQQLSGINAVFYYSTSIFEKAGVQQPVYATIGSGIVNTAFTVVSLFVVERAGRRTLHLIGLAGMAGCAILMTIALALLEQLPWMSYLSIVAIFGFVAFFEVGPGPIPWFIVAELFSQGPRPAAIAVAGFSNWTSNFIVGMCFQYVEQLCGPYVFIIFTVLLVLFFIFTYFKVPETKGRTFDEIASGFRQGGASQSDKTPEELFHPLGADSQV

Structure (SMILES)	inhibition
COc1cccc2c(Nc3ccccc3C)nc(Nc3ccccc3C)nc12	19.6%
COc1ccc(CNCc2ccccc2)cc1-c1ccc(S(=O)(=O)NCCN2CCCC2)s1	1.43%
C=CCc1cc(C2CCN(CCCCNC(=O)c3ccc(-c4ccc(C#N)cc4)cc3)CC2)c(OCC(N)=O)c2c1CCCC2	0.81%
CC(C)Oc1ccc2c(c1)OC(c1ccccc1)(C(F)(F)F)NC2=O (stereo not given)	14.6%
CN(C)CCOc1ccc(N2CCN(CCCCNC(=O)c3ccc(/C=C/c4cc(Cl)cc(Cl)c4)cc3)CC2)cc1	-0.63%
Cc1ccc(NCc2cccc(F)c2)cc1S(=O)(=O)N[C@@H]1CCN(C#N)C1	7.1%
CN1CCN(CCNc2c3ccccc3nc3ccc4ccccc4c23)CC1	18.8%
Cc1nc2nc(N)nc(N)c2c(C)c1Cc1ccc(Cl)cc1	33.4%
Cc1n[nH]c2ccc(-c3cc(OC[C@@H](N)Cc4ccccc4)cnc3-c3ccc(OCc4cccc(F)c4)cc3)cc12	-0.24%
CN=C(N)c1ccc(NC(=O)C=Cc2ccc(C(=O)Nc3ccc(C(N)=NC)cc3)cc2)cc1	9.91%
CCOC(=O)NCCSC(C)(C)[C@H](NC(=O)[C@H](Cc1cc2ccccc2s1)[C@H](CC)N(O)C=O)C(=O)Nc1nccs1	0.32%
CCCCNc1nccc2ccc(-c3ccncc3)cc12	3.45%
COc1ccccc1-n1c(-c2ccc3ccccc3c2)csc1=NC(=O)c1ccccc1	0.68%
N#Cc1ccc2c(c1)CCN(CCC1CCC(NC(=O)/C=C/c3ccc4[nH]ccc4c3)CC1)CC2 (stereo not given)	1.65%
Cc1cccc2nc(-c3cccc(-c4ccc(CNCCNC(=O)c5ccnn5C)cc4)c3)[nH]c12	-1.64%
Cc1cccc(NC(=O)NC2CCN(CCCCCNC(=O)/C=C/c3ccc(Cl)c(Cl)c3)CC2)c1	4.31%
COc1ccc(-c2cccc(NC(=O)c3ccc(C#N)cc3)c2)cc1CN1CCN(C)CC1	16.1%
CCN(CC)CCN(Cc1ccc(-c2ccc(C(F)(F)F)cc2)cc1)C(=O)Cn1c(SCc2ccc(F)cc2)nc(=O)c2ccccc21	4.02%
O=C(/C=C/c1ccc(Cl)cc1)NCCCCCN1CCCN(C(=O)Nc2ccc(F)c(Cl)c2)CC1	5.5%
COc1ccc(CC2(c3ccc(F)cc3)N=C(N)N(CCCc3ccc(F)c(F)c3)C2=O)cc1 (stereo not given)	2.06%

Structure (SMILES)	inhibition
CCC(C)NS(=O)(=O)c1ccc2nc(Nc3ccc(C)cc3)n([C@H](C)C(C)(C)C)c2c1 (stereo not given in full)	2.68%
C[C@H](NC(=O)[C@H](Cc1ccccc1)NC(=O)OC(C)(C)C)C(=O)N[C@@H](CC1CCCCC1)C(O)CN (stereo not given in full)	-1.66%
CC(C)[C@H](NC(=O)c1ccc(O)c(-c2cccc(C(F)(F)F)c2)c1)C(=O)NC1CCCc2ccccc21 (stereo not given in full)	3.9%
COc1c(I)cc(Cc2cnc(N)nc2N)cc1I	6.68%
Cc1cc(N[C@@H](CC(C)C)C(=O)NCc2cccc(F)c2)nc(NCCc2ccccc2)n1	3.97%
Cc1cccc2nc(-c3ccc(-c4cccc(CNCc5cnn(-c6ccccc6)n5)c4)s3)[nH]c12	3.52%
O=C(Nc1ccc(Cl)cc1)N[C@H]1CCN(CCCCCNC(=O)C2CC2c2ccc(Cl)c(Cl)c2)C1 (stereo not given in full)	8.91%
CC(C)NCc1ccc(-c2ccc(-c3nc4cc(C(F)(F)F)ccc4[nH]3)s2)cc1	19.5%
O=C(Nc1cccc(-c2nn3ccccc3c2-c2ccnc(Nc3ccccc3)n2)c1)c1cc(F)ccc1F	4.48%
CC(C)CNCc1ccc(-c2cccc(CN(CCCN3CCN(C)CC3)C(=O)/C=C/c3ccccc3)c2)cc1	5.83%
Cc1nc(N)nc(N)c1Oc1cccc(Cl)c1	3.72%
COc1ccc(C2CC(=O)C3=C(C2)NC(C)=C(C(=O)OC(C)C)C3c2ccc(O)cc2)cc1OC (stereo not given)	8.55%
O=S(=O)(c1cccc(Br)c1)N1CCCCC(c2ccc(C(F)(F)F)cc2)=N1	1.84%
Fc1ccc(CNc2ccc3ncc(-c4cccnc4)n3n2)cc1	2.61%
CC1c2cccc(O)c2CCN1CCc1ccc(Cl)c(Cl)c1 (stereo not given)	12.5%
O=C(NCC1CCN(C/C=C/c2ccccc2)CC1)Nc1ccc(Oc2ccccc2)cc1	6.42%
Cc1nc2nc(N)nc(N)c2c(C)c1Cc1ccc([N+](=O)[O-])cc1	5.73%
COc1cc(C)nc2ccc(NC(=O)Nc3ccc4nc(C)cc(OC)c4c3)cc12	8.47%
COc1ccc2cc(C(c3nnnn3CC3CCCO3)N3CCc4ccccc43)c(=O)[nH]c2c1 (stereo not given)	2.55%
CC(O)C1CCCCN1C(=O)c1ccc(-c2ccc(-c3nc4cc(F)ccc4[nH]3)cc2)cc1 (stereo not given)	3.95%
